In all, about 2,100 compounds went through this assay and about 480 (23%) were called active. About 5% were inconclusive and are not listed.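 How the source made its calls: active means fitted curve reaches 40% activation at or below the top valid concentration, in every replicate test; inconclusive means replicate tests disagree on the call; inactive means the rest, including activity in the opposite direction.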 These entries were drawn from the full list. Measured potencies and affinities stand elsewhere.
Test: PGC1a acetylation increase, cellular AlphaLISA – cell-based, cherry-picked samples, set 6, dose response (AID 720513);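 further: cells made to overexpress flag tagged PGC1a plus GCN5 acetyltransferase by viral infection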
Details: U2OS PGC1a acetylation AlphaLISA, overnight, 0 = neutral, -100 = inhibitor control; series mostly up to 19.5 µM

outcome, inactive:
Nc1cc2ccncc2c2ccccc12, Cc1cc(Sc2nnc(N)s2)c2ccccc2n1, O=c1c2cccnc2n(-c2ccccc2)n1Cc1ccc(Cl)cc1, O=C(Nc1ccc(-c2cn3c(n2)SCC3)cc1)c1ccc2ccccc2n1, COc1ccc(C(=O)Nc2cccc(NC(=O)c3ccc(OC)c(OC)c3)n2)cc1OC, CCN(CC(=O)Nc1ccccc1OC)C(=O)C1CCC1, CCc1c(C(=O)NC2CCCCC2)[nH]c(C)c1C(C)=O, CCn1c(C(=O)NC2CCC(C)CC2)cc2sccc21 (stereo unspecified), CN(Cc1c(F)cccc1Cl)C(=O)CNC(=O)c1sc2ccccc2c1Cl, CN(Cc1c(F)cccc1Cl)c1nnnn1-c1ccccc1, CN(c1cc2c(c3c1ccn3C)C1CCC2C1)C1CCCCC1 (stereo unspecified), CCN(CC)CCNc1nc(-c2ccc(OC)cc2)c(-c2ccc(OC)cc2)s1, CCCCNC(=O)C1CCN(Cc2ccccn2)CC1, CC1(Cc2cc(Cl)ccc2C(F)(F)F)C(=O)Nc2ccc(S(=O)(=O)NC3CCCCC3)cc21 (stereo unspecified), O=S(=O)(/C(=C\c1ccc(C(F)(F)F)cc1)c1nc2ccccc2[nH]1)c1ccccc1, N#C/C(=C(/O)c1cc2ccccc2o1)c1nc2ccccc2s1, CC(=O)Nc1cc(OC(C)=O)c2nonc2c1OC(C)=O, Cc1ccccc1CSc1nnc(-c2ccco2)n1Cc1ccco1, COCC(=O)Nc1ccc2c(c1)OC[C@@H](C)N(CCc1ccccc1)C[C@H](C)[C@@H](OC)CN(C)C2=O, Cc1cccc(-n2c(=O)cc(N3CCN(c4ccc(F)cc4)CC3)[nH]c2=O)c1, CC(C)c1nnc(NC(=O)CCS(=O)(=O)c2nc(-c3cccs3)cc(C(F)(F)F)n2)s1, COC(=O)c1ccc(CSc2nc3c(cnn3-c3ccc(Cl)cc3)c(=O)[nH]2)o1, CC(=O)N1CCN(S(=O)(=O)c2cccc(C(=O)Nc3ccc4c(c3)OCO4)c2)CC1, O=C(NCc1ccc2c(c1)OCO2)C1CCN(S(=O)(=O)c2cccs2)CC1, Cc1cc(C)n(-c2nc(O)cc(=O)[nH]2)n1, C[C@H]1CN([C@@H](C)CO)C(=O)CCCn2nncc2CO[C@@H]1CN(C)C(=O)Nc1ccccc1, O=C(Cc1ccc(Cl)cc1)Nc1ncccn1, NS(=O)(=O)c1cccc(NC(=O)CSc2ccccn2)c1, CC(C)OC(=O)c1c(F)c(F)c(N2CCOCC2)c(F)c1F, Cc1noc(C)c1S(=O)(=O)N(C)C[C@H]1Oc2ccc(NC(=O)Nc3ccccc3)cc2CC(=O)N([C@H](C)CO)C[C@H]1C, O=S(=O)(c1ccc(Br)s1)N1CCN(Cc2ccc3c(c2)OCO3)CC1, CCC(CC)NC(=O)Cc1ccc(S(=O)(=O)N2CCOCC2)s1, Cc1cccnc1C(NC(=O)C1CCN(Cc2cn(C)c3ccccc23)CC1)c1ccc(Cl)cc1 (stereo unspecified), Cc1c(/C(O)=C2\C(=O)C(=O)N(CCCN(C)C)C2c2ccccc2)cnn1-c1ccccc1 (stereo unspecified), CC1CN(c2oc(-c3cccs3)nc2C#N)CC(C)O1 (stereo unspecified), COc1ccc(C2=NOC(C(=O)Nc3cccnc3)C2)cc1 (stereo unspecified), Cc1ccc(CNC(=O)c2ccc(CS(=O)(=O)c3ccccc3)o2)cc1, O=C(c1cccc(F)c1)N1CCN(C(=O)c2cc(-c3ccc(Cl)cc3Cl)on2)CC1, C[C@H](CO)N1C[C@H](C)[C@@H](CN(C)CC2CCOCC2)Oc2ncc(Br)cc2C1=O, O=c1c(Cl)c(NCCCO)cnn1-c1nc2ccccc2[nH]1, CC(=O)Nc1ccc(Oc2sc(C(=O)c3ccccc3)c(N)c2C#N)cc1, COc1ccc(Nc2ccnc3ccccc23)cc1, COc1ccc(C(=O)Sc2nncc3ccccc23)cc1, c1ccc(CNc2ncnc3nc[nH]c23)cc1, Brc1ccc2ncnc(NCc3ccccc3)c2c1, COc1ccc(NC(=O)CN(C)C(=O)CCNC(=O)c2ccccc2OC)cc1, Nc1nn(-c2ccccc2)nc1C(=O)OCc1ccccc1, N#Cc1c(-c2cccc(Br)c2)cc(-c2ccco2)[nH]c1=O, COCc1ccc(CN2CCC(n3nccc3NC(=O)c3ccc4c(c3)OCO4)CC2)o1, CSCC(=O)N1CCCC(CO)(Cc2ccccc2C)C1 (stereo unspecified), CO[C@H]1CN(C)C(=O)c2cc(NS(C)(=O)=O)ccc2OC[C@H](C)N(C(=O)NC(C)C)C[C@@H]1C, Cc1ccc(Nc2nc(C)cc(C)c2C(N)=O)c(C)c1, O=C(/C=C/c1ccc(N2CCCCC2)c([N+](=O)[O-])c1)c1ccc(O)cc1, Cc1ccc(NC(=O)C2C(c3ccccc3)C2(Cl)Cl)c(C)c1 (stereo unspecified), O=c1[nH]nc(-c2ccc(NCCCO)c([N+](=O)[O-])c2)c2ccccc12, CCOc1ccc2nnc(-c3ccc(Br)cc3)n2n1, CS(=O)(=O)Nc1ccc2c(c1)[C@@H]1C[C@H](CC(=O)N3CCc4ccccc4C3)O[C@@H](CO)[C@@H]1O2, Nc1ncc([N+](=O)[O-])c(N2CCCCCC2)n1, CCNC(=O)NC(=O)COc1ccccc1C#N, O=C1c2ccccc2-[n+]2ccc3c([nH]c4ccccc43)c21, Cc1[nH]c(=O)[nH]c(=O)c1S(=O)(=O)Nc1ccc(F)c(Cl)c1, CCn1c(SCC(=O)Nc2ccc(OC)c(OC)c2)nnc1-c1cccs1, CCc1ccc(NC(=O)CSc2nnc(-c3cnccn3)n2Cc2ccco2)cc1, COCC(=O)OCC(=O)Nc1cc(C(C)(C)C)nn1-c1ccccc1, CN1[C@@H]2CC(OC(=O)[C@H](CO)c3ccccc3)C[C@H]1[C@@H]1O[C@@H]12 (stereo partly specified), CCOC(=O)C1CN(S(=O)(=O)c2ccccc2)c2cc(S(=O)(=O)CC)ccc2O1 (stereo unspecified), CCOC(=O)C1CN(S(=O)(=O)c2ccc(C)cc2)c2cc(S(=O)(=O)CC)ccc2O1 (stereo unspecified), Cc1cc2nc(/C=C/c3cccnc3)[nH]c2cc1C, COc1ccc(C2c3[nH]c4ccccc4c3C[C@H]3C(=O)N(c4ccccc4C(=O)N4CCC[C@@H]4C(=O)O)C(=O)N23)cc1 (stereo partly specified), CC(=O)NC1CCN(CC(=O)Nc2nccs2)CC1, O=C(CCC1CCN(Cc2ccccc2Cl)CC1)NC1CC1, Cc1ccccc1Oc1cc(-n2ncc(Cl)c(Cl)c2=O)ncn1, CC(C)(C)NC(=O)Cn1nnc(-c2ccccc2NC(=O)c2ccco2)n1, O=C(Cc1ccccc1)Nc1ccc(Cl)cn1, Cc1noc(C)c1NC(=O)Nc1ccc2c(c1)C(=O)N([C@@H](C)CO)C[C@@H](C)[C@@H](CN(C)CC1CCCCC1)OCCCC[C@H](C)O2, COc1cc(CN2CCN(Cc3ccccc3C(F)(F)F)CC2)cc(OC)c1OC, COc1ccccc1CN1C[C@@H]2C[C@@H](c3cccc(C)n3)N3CCC[C@@]23C1=O, Cc1nc(C(C)N(C)Cc2nc(-c3ccc4c(c3)OCO4)no2)c(C)s1 (stereo unspecified), CC(NC(=O)Nc1cccnc1)(C(F)(F)F)C(F)(F)F, CC(=O)c1cccc(NC(=O)Nc2cccnc2)c1, C#CC(CC)(CC)NC(=O)c1ccc(Br)s1, COc1ccccc1C#Cc1ccc2c(c1)O[C@@H](CN(C)Cc1cccnc1)[C@H](C)CN([C@H](C)CO)S2(=O)=O, OC(c1cc(C(F)(F)F)nc2c(C(F)(F)F)cccc12)C1CCCCN1 (stereo unspecified), Cc1ccc(-c2cnc3c(c2)C(=O)N([C@H](C)CO)C[C@H](C)[C@@H](CN(C)C)O3)cc1, C[C@@H](C(=O)Nc1cc(C(F)(F)F)ccc1N1CCOCC1)N1C(=O)C2CC=CCC2C1=O (stereo partly specified), C[C@@H]1CCCCO[C@H](CN(C)Cc2ccc(Cl)c(Cl)c2)[C@H](C)CN([C@@H](C)CO)C(=O)c2cc(NC(=O)Nc3ccc(F)cc3)ccc2O1, CCCCn1c(SCC(=O)NCc2ccc3c(c2)OCO3)nnc1C(CC)N(C)C (stereo unspecified), COc1cc2cc(C)c3nnc(SCC(=O)Nc4cc(C)on4)n3c2cc1OC, Cc1nc2ccccn2c1C(=O)/C=C/c1ccc(F)cc1, CN(C)C(=O)c1ccc(-c2ccc([C@H]3[C@H]4CN(C(=O)CC5CC5)CC(=O)N4[C@H]3CO)cc2)cc1, O=C(CCN1CCc2ccccc2C(c2ccccc2)C1)c1ccc2c(c1)OCCO2 (stereo unspecified), O=C(O)c1ccc2c(c1)OCCCO2, CCC(C)NC(=O)c1ccc2c(SCC(=O)O)c3c(nc2c1)CCCC3 (stereo unspecified), COc1cccc(C(=O)CSc2nnc(CNS(=O)(=O)c3ccc(C)cc3)n2C)c1, C[C@@H]1CN([C@@H](C)CO)C(=O)c2cc(NC(=O)CCCN(C)C)ccc2O[C@@H](C)CCCCO[C@@H]1CN(C)Cc1ccc(C(F)(F)F)cc1, CC1=CC=CC2=NC(=O)CC(C)(C(=O)N(CC(=O)NC3CCCC3)c3ccccc3C)N12 (stereo unspecified), Cn1c(=O)cc(OCCCC(=O)NC2CCCC2)c2ccccc21, c1nc(NC2CCCCCC2)c2[nH]cnc2n1, CCOc1cc(C)c(S(=O)(=O)N2CCCC2)cc1C, O=C(Nc1cccc(F)c1)C1CCN(S(=O)(=O)c2cccc3nonc23)CC1, CCOc1ccc(S(N)(=O)=O)cc1-c1nc2c(C(C)(C)C)nn(C)c2c(=O)[nH]1

— PubChem BioAssay AID720513 (Broad Institute, 2013)
